Where “and” joins values, the source holds several entries; their conditions need not be identical. Identical values can stand only once. Calls of active or inactive are those of the source.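 The calls were made as follows, unless noted: active = compounds killing one labelled cell type while sparing the other, by normalised counts and ratio limits, not self-fluorescent; inactive = the rest.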
How the values were obtained:
[1] = blockers of polyQ-driven CASP3 activation – cell-based (AID 1583); conditions: polyglutamine-induced caspase-3 activation, cell assay; stronger effect = higher value;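 tested at 10 µM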
[2] = yeast 75Q aggregation reduction – 75Q-TubU reporter (AID 1593); conditions: Yeast 75Q polyglutamine aggregation reporter
[3] = EMT-state selective cytotoxicity in co-culture – imaging, PC-3E GFP, TEM4-18 mCherry, primary screen (AID 1345086); conditions: PC-3E GFP / TEM4-18 mCherry co-culture, imaging cell counts, at 1 µM; for red/green cell ratio (normalised): actives lie on both sides, counts scaled to control wells, 1 = unselective;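 as to all read-outs here: cells exposed to compound for 72 h before imaging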;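 as to red/green cell ratio (normalised): normalised mesenchymal count divided by normalised epithelial count so high means epithelial killing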
[4] = target: Mitogen-activated protein kinase 7 (Homo sapiens) (UniProt Q13164); test: Gal4-ERK5 driven luciferase induction – cell-based, HTS, primary screen (AID 1508626;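 active = luciferase signal above three times the same-plate solvent-only control wells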;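 also: luciferase driven by Gal4-ERK5 fusion binding five Gal4 sites before minimal TATA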); conditions: HeLa Gal4-ERK5 transactivation, 18 h, at 5 µM, stronger effect = higher value
[5] = P. berghei load reduction in hepatocytes – cell-based, HepG2, luciferase luminescence, HepG2 viability, primary screen (AID 624349; in the data active = parasite load remaining mostly below about 12%, no sharp cut-off; inactive = mostly above about 10%;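 also: 100% = mean of DMSO negative control wells on the same plate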); conditions: P. berghei liver stage in HepG2, luciferase luminescence, concentration not given here; parasite load remaining: stronger effect = lower value; viability: measured here: HepG2 viability without parasites
[6] = measured here: epithelial PC-3E GFP cell survival
[7] = measured here: mesenchymal TEM4-18 mCherry cell survival

Sequence of Mitogen-activated protein kinase 7 (Homo sapiens) (Q13164 whole entry, looked up, the tested form may be a part): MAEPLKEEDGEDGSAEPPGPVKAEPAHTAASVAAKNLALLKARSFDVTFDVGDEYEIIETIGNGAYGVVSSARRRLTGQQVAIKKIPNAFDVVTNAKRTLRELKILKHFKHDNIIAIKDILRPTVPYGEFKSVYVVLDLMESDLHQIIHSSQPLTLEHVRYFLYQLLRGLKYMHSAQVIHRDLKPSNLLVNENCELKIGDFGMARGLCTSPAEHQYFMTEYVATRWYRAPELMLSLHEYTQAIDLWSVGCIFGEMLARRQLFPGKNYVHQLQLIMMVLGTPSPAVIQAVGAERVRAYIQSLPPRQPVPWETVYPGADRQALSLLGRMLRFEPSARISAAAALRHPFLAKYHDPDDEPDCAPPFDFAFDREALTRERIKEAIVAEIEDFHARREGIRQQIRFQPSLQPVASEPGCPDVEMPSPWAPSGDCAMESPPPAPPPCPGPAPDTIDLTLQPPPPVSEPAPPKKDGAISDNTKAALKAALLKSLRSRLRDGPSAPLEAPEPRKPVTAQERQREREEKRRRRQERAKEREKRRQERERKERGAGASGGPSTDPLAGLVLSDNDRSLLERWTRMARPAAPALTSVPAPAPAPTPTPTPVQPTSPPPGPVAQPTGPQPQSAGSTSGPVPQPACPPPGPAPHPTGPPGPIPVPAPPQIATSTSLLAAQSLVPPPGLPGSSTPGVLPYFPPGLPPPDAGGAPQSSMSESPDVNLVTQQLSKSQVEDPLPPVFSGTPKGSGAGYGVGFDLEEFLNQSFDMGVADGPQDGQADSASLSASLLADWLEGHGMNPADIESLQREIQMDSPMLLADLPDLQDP

| SMILES | inhibition [1] [%] | score [2] | red/green cell ratio (normalised) [3] | normalised cell number [3, 6] | normalised cell number [3, 7] | luciferase signal [4] | parasite load remaining [5] | viability [5] [%] |
| --- | --- | --- | --- | --- | --- | --- | --- | --- |
| O=c1ccn([C@@H]2O[C@H](COP(=O)(O)OP(=O)(O)OP(=O)(O)O)[C@@H](O)[C@H]2O)c(=O)[nH]1 | -7.02 | 1.5 | 1.18 (inactive) | 0.94 | 1.1 | 36 AU (inactive) |  |  |
| CC1(C)C(=O)C=C[C@@]2(C)C1CC(=O)[C@]1(C)C2CC[C@@]2(C)[C@H](c3ccoc3)OC(=O)[C@H]3O[C@]321 (stereo not given in full) |  |  | 1.47 (inactive) | 0.82 | 1.21 | 16 AU (inactive) |  |  |
| C[C@]12CCC3c4ccc(OC(=O)c5ccccc5)cc4CCC3C1CCC2=O (stereo not given in full) |  |  | 0.85 (inactive) | 1.24 | 1.05 | 40 AU (inactive) |  |  |
| COc1ccc2oc3ccccc3c(=O)c2c1 |  |  | 0.95 (inactive) | 1.2 | 1.14 | 88 AU (inactive) |  |  |
| COc1ccc(-c2oc3cc(OC)c(OC)c(OC)c3c(=O)c2OC)cc1 |  |  | 1.04 (inactive) | 1.02 | 1.05 | 72 AU (inactive) |  |  |
| OC[C@H]1O[C@@H](O[C@H]2[C@H](O)[C@@H](O)[C@@H](O)O[C@@H]2CO)[C@H](O)[C@@H](O)[C@@H]1O |  |  | 1.17 (inactive) | 0.89 | 1.04 | 32 AU (inactive) |  |  |
| O=C1C=CC(=O)c2c(O)c(Cl)c(Cl)c(O)c21 |  |  | 1 (inactive) | 1.04 | 1.04 | 12 AU (inactive) |  |  |
| CN(C)CC(=O)OC[C@@H](O)[C@@H](O)[C@H](O)[C@@H](O)C(=O)O |  |  | 1.02 (inactive) | 1.08 | 1.1 | 36 AU (inactive) |  |  |
| CCCCCCCCCCCCCCCC(=O)OCC(O)CO (stereo not given) |  |  | 0.84 (inactive) | 1.14 | 0.96 | 72 AU (inactive) |  |  |
| COc1ccc(/C=C/C(=O)O)cc1OC |  |  | 0.97 (inactive) and 0.98 (inactive) | 0.93 and 1 | 0.91 and 0.98 | 52 AU (inactive) and 80 AU (inactive) |  |  |
| CC[C@@H](C(=O)[C@@H](C)[C@@H](O)[C@H](C)[C@@H]1O[C@@H]([C@@H](CC)C(=O)O)CC[C@@H]1C)[C@H]1OC2(C=C[C@@H](O)[C@]3(CC[C@@](C)([C@H]4CC[C@](O)(CC)[C@H](C)O4)O3)O2)[C@H](C)C[C@@H]1C (stereo not given in full) | 40.3 | 0.53 | 0.65 (active) | 0.55 | 0.36 | 36 AU (inactive) | -5.04% (inactive) | 82 |
| CC(=O)O[C@@H]1CC2C(C)(C)C(=O)C3OC3[C@]2(C)C2CC[C@@]3(C)[C@H](c4ccoc4)OC(=O)C4OC43[C@@]21C (stereo not given in full) |  |  | 1.04 (inactive) | 1.01 | 1.05 | 4 AU (inactive) |  |  |
| COc1cc(O)c(C(=O)/C=C/c2ccc(OC)c(O)c2)c(OC)c1 |  |  | 1.01 (inactive) | 0.89 | 0.9 | 84 AU (inactive) |  |  |
| COc1cc(O)c(C(=O)/C=C/c2ccc(O)c(OC)c2)c(OC)c1 |  |  | 0.93 (inactive) | 1.1 | 1.02 | 60 AU (inactive) |  |  |
| O=C(NC1CCCCC1)NC1CCCCC1 |  |  | 0.92 (inactive) | 1.15 | 1.06 | 60 AU (inactive) |  |  |
| O=C(O)/C=C/C=C/c1ccc2c(c1)OCO2 |  |  | 1.14 (inactive) | 0.9 | 1.03 | 24 AU (inactive) |  |  |
| C[C@@H]1O[C@@H](O[C@H]2[C@H](Oc3cc(O)c4c(=O)cc(-c5ccc(O)cc5)oc4c3)O[C@H](CO)[C@@H](O)[C@@H]2O)[C@H](O)[C@H](O)[C@H]1O |  |  | 1.02 (inactive) | 0.87 | 0.89 | 56 AU (inactive) |  |  |
| O=c1cc(-c2ccccc2)oc2cccc(O)c12 |  |  | 0.94 (inactive) | 1.1 | 1.03 | 104 AU (inactive) |  |  |
| COc1ccc2c(c1)OCC(Cc1ccc(O)c(OC)c1)C2=O (stereo not given) |  |  | 0.93 (inactive) | 1.04 | 0.96 | 84 AU (inactive) |  |  |
| CC(C)(N=NC(C)(C)C(=N)N)C(=N)N |  |  | 1.04 (inactive) | 1.17 | 1.22 | 20 AU (inactive) |  |  |
| CC1=CC(=O)C2C(C)(C)CCC[C@]2(C)[C@@]1(O)CCc1ccoc1 (stereo not given in full) |  |  | 1.02 (inactive) | 0.94 | 0.96 | 128 AU (inactive) |  |  |
| O=c1cc(-c2ccccc2O)oc2cc(O)ccc12 |  |  | 1 (inactive) | 0.97 | 0.97 | 112 AU (inactive) |  |  |
| O=C(O)/C=C/C=C/c1ccccc1 |  |  | 1.01 (inactive) | 0.93 | 0.93 | 64 AU (inactive) |  |  |
| C=CCCCCCCCCCCCc1ccco1 |  |  | 1.12 (inactive) | 0.9 | 1.01 | 112 AU (inactive) |  |  |
| C#CCCCCCCCCCCCc1ccco1 |  |  | 0.97 (inactive) | 1.01 | 0.98 | 148 AU (inactive) |  |  |
| CC(=O)O[C@@H]1CC2C(C)(C)[C@H](O)C=C[C@]2(C)C2CC[C@@]3(C)[C@H](c4ccoc4)OC(=O)C4OC43[C@@]21C (stereo not given in full) |  |  | 1.02 (inactive) | 1.17 | 1.19 | 56 AU (inactive) |  |  |

— PubChem BioAssay
